The results in this text go back to publication PMC7819943, “Rice protein-binding microarrays: a tool to detect cis-acting elements near promoter regions in rice”.

The full ranking holds about 68,000 sequences; the median of “fluorescence intensity (a.u.)” is about 9,100, and the highest 2% start at about 16,000. Many of the other results were omitted from the sample, so the highest values are more common in it than they were.

Sequence of OsWRKY34 (Q0JBA9 entry or part of it): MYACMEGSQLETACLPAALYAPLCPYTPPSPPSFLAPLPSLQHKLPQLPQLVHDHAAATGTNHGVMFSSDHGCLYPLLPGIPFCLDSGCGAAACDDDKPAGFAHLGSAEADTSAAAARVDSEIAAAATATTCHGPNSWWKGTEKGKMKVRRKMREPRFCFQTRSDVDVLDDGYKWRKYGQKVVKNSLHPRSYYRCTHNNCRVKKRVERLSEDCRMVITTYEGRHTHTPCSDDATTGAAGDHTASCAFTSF

The assay addresses OsWRKY34 (Oryza sativa, UniProt Q0JBA9 1-250). In words: protein-binding microarray (RPBM); PBS, 2% BSA, 51.3 ng/ul salmon testes DNA, 50 uM zinc acetate, 200 nM TF, 25 C, 1 h; high values mean tight binding. The following applies: protein: recombinant; tags: N-terminal polyhistidine and DsRed monomer fusion (pET32a); label: CyDye5-dUTP incorporated in the synthesized complementary strand; 3' TTTTT single-stranded linker to array surface; dsDNA, one strand shown. Put shortly:
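The binding signal is fluorescence intensity per array feature (arbitrary units). Readings came from an Axon 4000B scanner after a washed, 2% BSA-blocked, double-stranded custom Agilent array had been incubated for 1 h at 25 °C with 200 nM protein and 50 µM zinc acetate. The protein was a Ni–NTA-purified transcription factor fused N-terminally to polyhistidine and DsRed, expressed in E. coli BL21-CodonPlus.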
Consider “TCCTCTCTGTCTCCGCCGATCTGCTCTGCCGCGACGCGCCCGGAGTCACCTAGTGCAG”, for which the binding signal was 8180 fluorescence intensity (a.u.). For the sequence “CAAACATGTGCTAAAAAGTCAACGGTGTCAACCATTTTGACGGAGTCACCTAGTGCAG”, the binding signal was 11600 fluorescence intensity (a.u.). Turning to “CTCATTGTTGTTGTGTTGTTGCGTTTGGTTTGGTGTGCTCCGGAGTCACCTAGTGCAG”, the binding signal is 8510 fluorescence intensity (a.u.). “GGTTTGGGGTGGTTTATTGTACAATAAAGATAAAGTTACCCGGAGTCACCTAGTGCAG”: the binding signal was 19000 fluorescence intensity (a.u.). Regarding “TCATTCTTTTTCTCAATGTACTTGGATTTTTTTCATGTTTCGGAGTCACCTAGTGCAG”, the binding signal was 12200 fluorescence intensity (a.u.). On to “GGTTTTTTTTGGATTTATTGCTTTGTCACGTCTGGATCGTCGGAGTCACCTAGTGCAG”, for which the binding signal is 20500 fluorescence intensity (a.u.). Regarding “GGCTTACCCAAGAATAACGATCCAACTTGGGGAGGGAGGGCGGAGTCACCTAGTGCAG”, the binding signal was 10000 fluorescence intensity (a.u.). As for “CAAATGGCCCACCTGTCCTAGCTTGGCCCGGCCCGGGCACCGGAGTCACCTAGTGCAG”, the binding signal is 8680 fluorescence intensity (a.u.). On to “TTGACGCCGTTGACTTTTTAGTACATGTTTGACCATTCGTCGGAGTCACCTAGTGCAG”, for which the binding signal is 49900 fluorescence intensity (a.u.).

Regarding “ATTACCACTGATGCTGCTTGGTTCGCAATACTTGCTTCTTCGGAGTCACCTAGTGCAG”, the binding signal was 9730 fluorescence intensity (a.u.). For the sequence “AGATGTTTCCGCTGATACTTTGATACGTCGTCCTTATTTGCGGAGTCACCTAGTGCAG”, the binding signal was 10800 fluorescence intensity (a.u.). On to “GCCTTCTCCATCTCTCTGCTTCTTTTGTTTGTTTTTCTTTCGGAGTCACCTAGTGCAG”, for which the binding signal is 13000 fluorescence intensity (a.u.). As to “CCGCTGTCGTCGTCTCGTCTCTGTGTGTGTGTCTCCATCACGGAGTCACCTAGTGCAG”, the binding signal is 8280 fluorescence intensity (a.u.). Next, “TCCCCGCGGGCATGCCCGTTGCTGCGGGCGCAGCTCAATTCGGAGTCACCTAGTGCAG”: 8280 fluorescence intensity (a.u.); “GGTTTGGTTGGGGTTTAGGTCTCGGGGCGGCGCGGAGGCGCGGAGTCACCTAGTGCAG”: 17700 fluorescence intensity (a.u.).

For the sequence “TTCACAGTGTAGTTGTTTTATTTAGCCAGTATTTTTTTTTCGGAGTCACCTAGTGCAG”, the binding signal is 8820 fluorescence intensity (a.u.).

On to “ACTTGATTTACGAACAGACATTTTTTATTTTTCTACACCACGGAGTCACCTAGTGCAG”, for which the binding signal was 9230 fluorescence intensity (a.u.). “ATCCTCACGTAATATACACCTTCGTACCATAATATAATAACGGAGTCACCTAGTGCAG”: the binding signal is 8250 fluorescence intensity (a.u.). For “TTCCCCTTGCTCTTGCATTTGCTGCCGCTCTTCGCCTCTTCGGAGTCACCTAGTGCAG” the value was 9270 fluorescence intensity (a.u.). Consider “GGCGGCGGCGGCAGGGGCGGCGGAGGGTTGGCGGCGGCGGCGGAGTCACCTAGTGCAG”, for which the binding signal was 11000 fluorescence intensity (a.u.).

As for “TGGGGTATGTGTGCTTGGTTATGTGTGCATCTTAGTTATACGGAGTCACCTAGTGCAG”, the binding signal is 19300 fluorescence intensity (a.u.). As to “ATCCGTTTTATATTATAAATCATTTGACTTTTTCTATTAGCGGAGTCACCTAGTGCAG”, the binding signal is 8510 fluorescence intensity (a.u.).

“GGGATTTTGTGTTTTTGGTTTTTCTGGAGGGTGCAGAAGGCGGAGTCACCTAGTGCAG”: the binding signal was 14700 fluorescence intensity (a.u.). Next, “GCGCTTCTGACCACCACGTGCATTTCCATTTCCCGCTGCACGGAGTCACCTAGTGCAG”: 12700 fluorescence intensity (a.u.); “ATTGACTTTTTCTTACACTGTTTAACCATTCGTCTTATTCCGGAGTCACCTAGTGCAG”: 14000 fluorescence intensity (a.u.); “AGGGTGAACAGAAGAAGATGAATCTAACGGGTGGGTCTCACGGAGTCACCTAGTGCAG”: 10800 fluorescence intensity (a.u.). For “AATGGTTTTATCGTTTTACGTGTGTACACCACTTATATATCGGAGTCACCTAGTGCAG”, the binding signal is 8060 fluorescence intensity (a.u.). On to “GGGAGGGGCTGCTAATTCGGTGTGATTAGTACAGTAGTTTCGGAGTCACCTAGTGCAG”, for which the binding signal was 10100 fluorescence intensity (a.u.). Regarding “TGTGGTGGAGGCCGGCTGGGTTCTCTTGGGGTTTGGCCGGCGGAGTCACCTAGTGCAG”, the binding signal is 10400 fluorescence intensity (a.u.). In the case of “CCGCCGCCCACCTCATGCCTTGCGCGGTGCCCGTGAGAGACGGAGTCACCTAGTGCAG”, the binding signal was 8250 fluorescence intensity (a.u.). For the sequence “CGAGGGAGGGGAGGCGGCGGAGGCGAGAGAGGAGAGGGGACGGAGTCACCTAGTGCAG”, the binding signal is 11000 fluorescence intensity (a.u.). Consider “CGGTGTTGGGATCGGGTTTGGAGGTGGTAAGGGTGGTGGTCGGAGTCACCTAGTGCAG”, for which the binding signal was 10600 fluorescence intensity (a.u.).

Turning to “TTGACGCCGTTGACTTTTTAAAAAATATTTGACCGTTCTTCGGAGTCACCTAGTGCAG”, the binding signal is 37100 fluorescence intensity (a.u.). In the case of “AGTGTCTTTGACTTTTTGTTTGTAACGTTTGACCATTCGTCGGAGTCACCTAGTGCAG”, the binding signal was 21900 fluorescence intensity (a.u.). Turning to “TCCTCCGAATCCCAATCTCTCGCAGTTCGTTCGAGGAGCTCGGAGTCACCTAGTGCAG”, the binding signal was 8540 fluorescence intensity (a.u.). Consider “AATGTTCAAAATTGTGCAATCAAGGTCTTACGGCAGTATACGGAGTCACCTAGTGCAG”, for which the binding signal is 8120 fluorescence intensity (a.u.). For “CCATCATCTCTCGATCCATCTCCAGCAAGTTACCTATAAACGGAGTCACCTAGTGCAG” the value was 9580 fluorescence intensity (a.u.).

With “GCGCAAACGCTCGAATTTTTGGTTTTGATCCATATGCATACGGAGTCACCTAGTGCAG”, the binding signal was 8580 fluorescence intensity (a.u.). For “GAGATGGAGGTGGAGGTGGTGGAGGGGACGACGATGGTGGCGGAGTCACCTAGTGCAG”, the binding signal was 9610 fluorescence intensity (a.u.). Regarding “GAAATACTCCAATGGGTTAACTTAGGGTCGGGAAGGGGAGCGGAGTCACCTAGTGCAG”, the binding signal is 10100 fluorescence intensity (a.u.).

For the sequence “CACAGCTTCTTAATTACTCCACCTTAATTAATCGATTAATCGGAGTCACCTAGTGCAG”, the binding signal is 8680 fluorescence intensity (a.u.).

Regarding “ATTTTGTTTCTCCTTGGTTGGTTTTGCTTCACCTAGATCACGGAGTCACCTAGTGCAG”, the binding signal was 11200 fluorescence intensity (a.u.).
